The results in this text go back to PubChem BioAssay (Tox21).

A number with no mark means an inactive call. Records with an inconclusive call do not appear. Activity calls are given as the source filed them. Unless noted, calls come from the whole dose curve; as a rule, active = well fitted curve in the direction sought with a large enough effect in the repeat runs; inconclusive = weak or mixed curves; inactive = no such curve, though single readings can be large; an effect the other way counts as inactive or inconclusive.
% is set by controls: 0 for no effect and ±100 for the full control effect; potency is the fitted concentration of half-maximal effect.

Chain of Androgen receptor (Homo sapiens) (P10275 whole entry, looked up): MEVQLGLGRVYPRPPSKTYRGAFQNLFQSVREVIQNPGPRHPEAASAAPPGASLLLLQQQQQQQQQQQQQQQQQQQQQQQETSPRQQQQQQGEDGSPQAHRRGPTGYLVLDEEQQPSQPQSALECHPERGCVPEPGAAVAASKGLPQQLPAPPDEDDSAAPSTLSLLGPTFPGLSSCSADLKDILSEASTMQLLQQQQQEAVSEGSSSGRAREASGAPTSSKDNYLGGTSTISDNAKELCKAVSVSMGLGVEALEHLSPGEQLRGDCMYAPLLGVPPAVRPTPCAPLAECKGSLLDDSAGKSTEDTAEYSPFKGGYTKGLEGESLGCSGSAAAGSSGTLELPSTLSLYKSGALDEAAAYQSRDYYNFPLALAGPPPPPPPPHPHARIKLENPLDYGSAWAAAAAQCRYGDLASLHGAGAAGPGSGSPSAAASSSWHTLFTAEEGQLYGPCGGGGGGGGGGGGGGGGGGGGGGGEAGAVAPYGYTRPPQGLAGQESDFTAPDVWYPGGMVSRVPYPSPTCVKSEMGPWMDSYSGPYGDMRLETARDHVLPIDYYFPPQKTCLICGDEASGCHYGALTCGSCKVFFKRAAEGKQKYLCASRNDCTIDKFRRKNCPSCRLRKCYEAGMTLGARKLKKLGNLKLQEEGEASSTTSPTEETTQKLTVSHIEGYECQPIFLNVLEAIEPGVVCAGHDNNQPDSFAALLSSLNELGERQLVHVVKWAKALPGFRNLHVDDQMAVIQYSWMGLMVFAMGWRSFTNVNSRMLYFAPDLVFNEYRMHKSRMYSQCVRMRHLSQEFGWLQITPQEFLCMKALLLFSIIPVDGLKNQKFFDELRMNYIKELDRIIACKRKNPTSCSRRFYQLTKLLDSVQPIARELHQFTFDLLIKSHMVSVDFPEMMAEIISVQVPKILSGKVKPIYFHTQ

System in the first test: not listed separately
Briefly: qHTS assay to identify small molecule antagonists of the androgen receptor (AR) signaling pathway - cell viability counter screen (AID 743033; note: nearly all actives have a fitted effect of over 45% in size). Particulars: AR-bla HEK293 viability, CellTiter-Glo luminescence, 16 h; series mostly up to 58.5 µM; activity change, negative = cytotoxicity: at the top concentration.
As for `O=C(OCCO)c1ccccc1O`, the “activity change, negative = cytotoxicity” value is -0.497%.

`C=C[C@]1(C)C[C@@H](OC(=O)CO)[C@]2(C)[C@H](C)CC[C@]3(CCC(=O)[C@H]32)[C@@H](C)[C@@H]1O`: the “activity change, negative = cytotoxicity” value was -7.78%.

`CC(C)[C@@H](C)/C=C/[C@@H](C)[C@H]1CC[C@H]2/C(=C/C=C3\C[C@@H](O)CC[C@@H]3C)CCC[C@]12C`: the “activity change, negative = cytotoxicity” value was 2.22%.

As for `CC(=O)OCC(=O)[C@@]1(O)[C@H](C)C[C@H]2[C@@H]3C[C@H](F)C4=CC(=O)C=C[C@]4(C)[C@H]3[C@@H](O)C[C@@]21C`, the “activity change, negative = cytotoxicity” value is -27.9%.

For the molecule `C=Cc1c(C)c2cc3nc(cc4[nH]c(cc5nc(cc1[nH]2)C(C)=C5CCC(=O)OC)c(CCC(=O)O)c4C)[C@@]1(C)C3=CC=C(C(=O)OC)[C@H]1C(=O)OC`, the “activity change, negative = cytotoxicity” value was 0.698%.

As for `COCC(=O)Nc1cc(Sc2ccccc2)ccc1N=C(NC(=O)OC)NC(=O)OC`, the “activity change, negative = cytotoxicity” value was -11.1%.

Regarding `CCN(CC)CCOC(=O)c1cccnc1`, the “activity change, negative = cytotoxicity” value is 3.4%.

As for `COc1ccc(-c2noc(CC(=O)O)c2-c2ccc(OC)cc2)cc1`, the “activity change, negative = cytotoxicity” value was -0.172%.

`NCCC[C@H](N)C(=O)O`: the “activity change, negative = cytotoxicity” value was 7.74%.

With `CC(C)CN(C[C@@H](O)[C@H](Cc1ccccc1)NC(=O)O[C@@H]1CCOC1)S(=O)(=O)c1ccc(N)cc1`, the “activity change, negative = cytotoxicity” value is -7.11%.

For `COc1cc2c(cc1OC)CC(=O)N(CCCN(C)C[C@H]1Cc3cc(OC)c(OC)cc31)CC2`, the “activity change, negative = cytotoxicity” value is 12.8%.

`CCC[C@@H]1C[C@@H](C(=O)N[C@@H]([C@H]2O[C@H](SC)[C@H](O)[C@@H](O)[C@H]2O)[C@H](C)Cl)N(C)C1`: the “activity change, negative = cytotoxicity” value was 1.45%.

On to `Cc1cc(/C=C/c2ccc3cc(N(C)C)ccc3[n+]2C)c(C)n1-c1ccccc1`, for which the Potency is 4560 nM (active).

`CC(O)[C@H]1CC[C@H]2[C@@H]3CC[C@@H]4C[C@@H](O)CC[C@]4(C)[C@H]3CC[C@]12C` (stereo not given in full): the “activity change, negative = cytotoxicity” value was -0.836%.

With `CNC(=O)[C@H](Cc1c[nH]c2ccccc12)NC(=O)[C@@H](CC(=O)NO)CC(C)C`, the “activity change, negative = cytotoxicity” value is -17.1%.

Another test deals with Androgen receptor (Homo sapiens) (UniProt P10275). Briefly: qHTS assay to identify small molecule agonists of the androgen receptor (AR) signaling pathway (AID 743036; active = well fitted activation curve with a large enough effect in the signal ratio in the repeat runs, with a control signal flat, not every such curve was filed as active; the % refers to the signal ratio). The following applies: HEK293 AR-UAS-bla GripTite, beta-lactamase FRET ratio, 16 h; series mostly up to 62.4 µM; activation: at the top concentration. In outline:
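AR-UAS-bla HEK293 cells, plated 4 h before dosing, were treated with compound for 16 h at 37C. beta-Lactamase reporter read after 2 h with LiveBLAzer B/G FRET substrate at room temperature.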
As to `CC(C)(CO)[C@@H](O)C(=O)NCCCC(=O)O`, the “activation” value was -2.5%.

As to `C[C@@H]1C[C@H]2C3C[C@H](F)C4=CC(=O)C=CC4(C)[C@@]3(F)[C@@H](O)CC2(C)[C@@]1(O)C(=O)COC(=O)C(C)(C)C` (stereo not given in full), the Potency was 60.1 nM (active).

On to `CC(=O)OCC(=O)[C@@]1(O)[C@H](C)C[C@H]2[C@@H]3C[C@H](F)C4=CC(=O)C=C[C@]4(C)[C@H]3[C@@H](O)C[C@@]21C`, for which the Potency was 1340 nM (active).

With `CCC(=O)Oc1ccc2c(c1)CC[C@@H]1[C@@H]2CC[C@]2(C)[C@@H](OC(=O)CC)CC[C@@H]12`, the Potency is 2390 nM (active).

As for `CC(C)CN(C[C@@H](O)[C@H](Cc1ccccc1)NC(=O)O[C@@H]1CCOC1)S(=O)(=O)c1ccc(N)cc1`, the “activation” value was -0.0208%.

Another test has the same target. Nature of the test: qHTS assay to identify small molecule agonists of the androgen receptor (AR) signaling pathway using the MDA cell line (AID 743040; note: nearly all actives have a fitted effect of over 20% in size). Particulars: MDA-kb2 AR-luc cells, MMTV luciferase, 16 h; series mostly up to 70.3 µM; activity change: at the top concentration. In outline:
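Luciferase read-out, ONE-Glo, 30 min RT. Cells: MDA-kb2 AR-luc, MMTV promoter with AR and GR response elements. Compound exposure 16 h, 37C, 0% CO2, after 5 h pre-incubation. qHTS agonist mode.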
For `CCOC(=O)c1cc(-c2ccccc2)nc2ccc(C)cc12`, the “activity change” value was -0.98%.

As to `C[C@@H]1C[C@H]2C3C[C@H](F)C4=CC(=O)C=CC4(C)[C@@]3(F)[C@@H](O)CC2(C)[C@@]1(O)C(=O)COC(=O)C(C)(C)C` (stereo not given in full), the Potency was 4.7 nM (active).

For the molecule `COC(=O)[C@H]1[C@H]2C[C@@H]3c4[nH]c5cc(OC)ccc5c4CCN3C[C@H]2C[C@@H](OC(=O)/C=C/c2cc(OC)c(OC)c(OC)c2)[C@@H]1OC`, the “activity change” value was -2.84% [at 32.5 µM, active compounds read high].

`O=C(Nc1ccc(O)cc1)c1ccccc1O`: the “activity change” value is 13.6%.

Turning to `CC(=O)OCC(=O)[C@@]1(O)[C@H](C)C[C@H]2[C@@H]3C[C@H](F)C4=CC(=O)C=C[C@]4(C)[C@H]3[C@@H](O)C[C@@]21C`, the Potency is 29.8 nM (active).

`CCC(=O)Oc1ccc2c(c1)CC[C@@H]1[C@@H]2CC[C@]2(C)[C@@H](OC(=O)CC)CC[C@@H]12`: the Potency was 1190 nM (active).

For the molecule `CC(C)CN(C[C@@H](O)[C@H](Cc1ccccc1)NC(=O)O[C@@H]1CCOC1)S(=O)(=O)c1ccc(N)cc1`, the “activity change” value was -0.362%.

System in the next test: not listed separately
Nature of the test: qHTS assay to identify small molecule antagonists of the androgen receptor (AR) signaling pathway using the MDA cell line - cell viability counter screen (AID 743041; note: nearly all actives have a fitted effect of over 45% in size). The following applies: MDA-kb2 viability, CellTiter-Fluor, 16 h, cells co-treated with R1881 androgen agonist; series mostly up to 70.3 µM; viability change, negative = cytotoxic: at the top concentration. The method, boiled down:
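Cytotoxicity counter screen: MDA-kb2 AR-luc cells, compound + R1881, 16 h, 37C, 0% CO2; CellTiter-Fluor added at 15.5 h, fluorescence read after 30 min.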
Background: Quantitative high-throughput screening tests each substance at several concentrations.
Regarding `O=C(O)[C@H](CC(=O)N1C[C@H]2CCCC[C@H]2C1)Cc1ccccc1`, the “viability change, negative = cytotoxic” value is 3.85%.

As to `CC(C)(CO)[C@@H](O)C(=O)NCCCC(=O)O`, the “viability change, negative = cytotoxic” value is -0.288%.

Turning to `C=C1CC2C3CCC4=CC(=O)C=C[C@]4(C)[C@@]3(F)[C@@H](O)C[C@]2(C)[C@@]1(O)C(=O)COC(C)=O` (stereo not given in full), the “viability change, negative = cytotoxic” value is 3.08%.

In the case of `CCOC(=O)c1cc(-c2ccccc2)nc2ccc(C)cc12`, the “viability change, negative = cytotoxic” value was 8.2%.

On to `C[C@@H]1C[C@H]2C3C[C@H](F)C4=CC(=O)C=CC4(C)[C@@]3(F)[C@@H](O)CC2(C)[C@@]1(O)C(=O)COC(=O)C(C)(C)C` (stereo not given in full), for which the “viability change, negative = cytotoxic” value was -3.38%.

In the case of `COC(=O)[C@H]1[C@H]2C[C@@H]3c4[nH]c5cc(OC)ccc5c4CCN3C[C@H]2C[C@@H](OC(=O)/C=C/c2cc(OC)c(OC)c(OC)c2)[C@@H]1OC`, the “viability change, negative = cytotoxic” value was 14.5% [at 32.5 µM].

Consider `NC(=O)OC[C@@H]1[C@H](NC(=O)/C(=N\OCC(=O)O)c2csc(N)n2)C(=O)N1S(=O)(=O)O`, for which the “viability change, negative = cytotoxic” value is -3.77%.

Regarding `C[N+](C)(CCCCCC[N+](C)(C)C1c2ccccc2-c2ccccc21)C1c2ccccc2-c2ccccc21`, the “viability change, negative = cytotoxic” value was 4.19%.

In the case of `O=C(O)c1c(Cl)c(Cl)c(Cl)c(Cl)c1-c1c2cc(I)c(=O)c(I)c-2oc2c(I)c(O)c(I)cc12`, the Potency is 24800 nM (active).

For `O=C(Nc1ccc(O)cc1)c1ccccc1O`, the “viability change, negative = cytotoxic” value was -1.65%.

In the case of `O=C(CCCCCCCCCCCCC1CCCC1)Nc1ccc(S(=O)(=O)c2ccc(NC(=O)CCCCCCCCCCCCC3CCCC3)cc2)cc1`, the “viability change, negative = cytotoxic” value was 1.65%.

As for `c1ccc2cc(C3=NCCN3)ccc2c1`, the “viability change, negative = cytotoxic” value was -0.25%.

As to `CC(C)c1nc(N(C)S(C)(=O)=O)nc(-c2ccc(F)cc2)c1/C=C/C(O)CC(O)CC(=O)O` (stereo not given), the “viability change, negative = cytotoxic” value is 3.61%.

`O=C(OCc1ccccc1)c1cccnc1`: the “viability change, negative = cytotoxic” value was -15.9%.

As for `CC(C)(CO)[C@@H](O)C(=O)NCCC(=O)NCCSSCCNC(=O)CCNC(=O)[C@H](O)C(C)(C)CO`, the “viability change, negative = cytotoxic” value is 3.52%.

For the molecule `COc1cc(C)c(/C=C/C(C)=C/C=C/C(C)=C/C(=O)O)c(C)c1C`, the “viability change, negative = cytotoxic” value is 0.257%.

As to `O=C(O)c1cc2ccccc2c(Cc2c(O)c(C(=O)O)cc3ccccc23)c1O`, the “viability change, negative = cytotoxic” value was -3.01%.

Consider `O=C(OCCO)c1ccccc1O`, for which the “viability change, negative = cytotoxic” value was -0.614%.

With `C=C[C@]1(C)C[C@@H](OC(=O)CO)[C@]2(C)[C@H](C)CC[C@]3(CCC(=O)[C@H]32)[C@@H](C)[C@@H]1O`, the “viability change, negative = cytotoxic” value was 0.848%.

Consider `CC(C)[C@@H](C)/C=C/[C@@H](C)[C@H]1CC[C@H]2/C(=C/C=C3\C[C@@H](O)CC[C@@H]3C)CCC[C@]12C`, for which the “viability change, negative = cytotoxic” value was 22.1%.

Regarding `CC(=O)OCC(=O)[C@@]1(O)[C@H](C)C[C@H]2[C@@H]3C[C@H](F)C4=CC(=O)C=C[C@]4(C)[C@H]3[C@@H](O)C[C@@]21C`, the “viability change, negative = cytotoxic” value is 18.2%.

Regarding `COCC(=O)Nc1cc(Sc2ccccc2)ccc1N=C(NC(=O)OC)NC(=O)OC`, the “viability change, negative = cytotoxic” value is -3.82%.

Consider `CC(Oc1ccccc1)C(=O)N[C@@H]1C(=O)N2[C@@H]1SC(C)(C)[C@@H]2C(=O)O` (stereo not given in full), for which the “viability change, negative = cytotoxic” value is 1.61% [at 32.5 µM].

Turning to `CCC(=O)Oc1ccc2c(c1)CC[C@@H]1[C@@H]2CC[C@]2(C)[C@@H](OC(=O)CC)CC[C@@H]12`, the “viability change, negative = cytotoxic” value was -4.73%.

Consider `CCN(CC)CCOC(=O)c1cccnc1`, for which the “viability change, negative = cytotoxic” value is 3.54%.

With `COc1ccc(-c2noc(CC(=O)O)c2-c2ccc(OC)cc2)cc1`, the “viability change, negative = cytotoxic” value was 5.61%.

Regarding `NCCC[C@H](N)C(=O)O`, the “viability change, negative = cytotoxic” value is 3.95%.

For the molecule `CC(C)CN(C[C@@H](O)[C@H](Cc1ccccc1)NC(=O)O[C@@H]1CCOC1)S(=O)(=O)c1ccc(N)cc1`, the “viability change, negative = cytotoxic” value is 2.32%.

Turning to `COc1cc2c(cc1OC)CC(=O)N(CCCN(C)C[C@H]1Cc3cc(OC)c(OC)cc31)CC2`, the “viability change, negative = cytotoxic” value is 5.58%.

For the molecule `CCC[C@@H]1C[C@@H](C(=O)N[C@@H]([C@H]2O[C@H](SC)[C@H](O)[C@@H](O)[C@H]2O)[C@H](C)Cl)N(C)C1`, the “viability change, negative = cytotoxic” value was 31.6%.

On to `Cc1cc(/C=C/c2ccc3cc(N(C)C)ccc3[n+]2C)c(C)n1-c1ccccc1`, for which the Potency is 2660 nM (active).

Regarding `CC(O)[C@H]1CC[C@H]2[C@@H]3CC[C@@H]4C[C@@H](O)CC[C@]4(C)[C@H]3CC[C@]12C` (stereo not given in full), the “viability change, negative = cytotoxic” value is 0.363%.

For `CNC(=O)[C@H](Cc1c[nH]c2ccccc12)NC(=O)[C@@H](CC(=O)NO)CC(C)C`, the “viability change, negative = cytotoxic” value was 1.13%.
